Results filed as inconclusive are left out. Values without a mark were called inactive. Calls of active or inactive are those of the source. Calls come from the whole dose curve.
target: Cytochrome P450 1A2 (Homo sapiens) (UniProt P05177); experiment: p450-cyp1a2 (AID 410); settings: recombinant CYP1A2, luciferin-ME demethylation, luminescence; series mostly up to 25.6 µM; activity change, negative = inhibition: at the top concentration;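 for activity change, negative = inhibition: -100% = full effect of reference inhibitor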
Sequence (P05177 whole entry, looked up): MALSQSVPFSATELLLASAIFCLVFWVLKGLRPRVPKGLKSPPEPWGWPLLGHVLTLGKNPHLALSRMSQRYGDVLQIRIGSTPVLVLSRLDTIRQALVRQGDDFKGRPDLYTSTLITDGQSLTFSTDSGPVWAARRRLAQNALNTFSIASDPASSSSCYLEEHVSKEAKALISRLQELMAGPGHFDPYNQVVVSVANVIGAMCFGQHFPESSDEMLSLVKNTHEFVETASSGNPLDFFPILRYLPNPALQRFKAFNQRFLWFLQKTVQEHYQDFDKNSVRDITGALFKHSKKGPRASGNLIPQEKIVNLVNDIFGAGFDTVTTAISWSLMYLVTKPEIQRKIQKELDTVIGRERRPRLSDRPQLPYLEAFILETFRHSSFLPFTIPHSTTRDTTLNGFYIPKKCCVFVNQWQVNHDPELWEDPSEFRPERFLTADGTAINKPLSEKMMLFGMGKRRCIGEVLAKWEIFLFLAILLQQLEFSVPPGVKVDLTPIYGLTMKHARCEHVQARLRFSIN
Method: The P450 gene superfamily is involved in metabolism and the clearance of xenobiotics. This assay used human CYP1A2 to measure the demethylation of luciferin 6' methyl ether (Luciferin-ME; Promega-Glo) to luciferin. The luciferin is then measured by luminescence after the addition of a luciferase detection regeant. Luciferin-ME concentration in the assay was equal to its Km for CYP1A2.
NCGC Assay Protocol Summary:
Two uL of enzyme and substrate mix (final concentrations: 20nM CYP1A2, 100uM Luciferin-ME, 100mM KPO4) were dispensed into a white, solid bottom 1536-well microtiter plate. 23nL of compound was transferred by a pin tool. The plate was incubated at room temperature for 10 min. Two uL of an NADPH regeneration solution (Promega supplied reagent) was dispensed and the reaction was allowed to continue for 60 min at room temperature. Then the reaction was stopped by reconstituted detection reagent. After another 20 min of incubation the plate was read on the ViewLux (Perkin Elmer) at 60 sec exposure and 2x2 binning. This protocol was carried out with Promega-Glo reagents and further information can be found at http://www.promega.com/tbs/tb325/tb325.pdf. Data were normalized to the to AC100 inhibition (57 uM furafylline).
Potency is the fitted concentration of half-maximal effect.

SMILES | activity change, negative = inhibition | Potency
C[C@@H]1[C@H]2CC[C@@H]3[C@@H]4CC=C5C[C@@H](N(C)C)CC[C@]5(C)[C@@H]4CC[C@@]32CN1C | 6.7% | 
CN(C)c1ccc(O)c2c1C[C@H]1C[C@H]3[C@@H](N(C)C)C(=O)C(C(N)=O)=C(O)[C@]3(O)C(=O)C1=C2O | -5.1% | 
O=c1cc(-c2cccc(O)c2)oc2cc(O)ccc12 |  | 5.01 µM (active)
C[C@H](CCC(=O)NCC(=O)O)[C@H]1CC[C@H]2[C@H]3[C@@H](C[C@@H](O)[C@]12C)[C@]1(C)CC[C@H](O)C[C@@H]1C[C@@H]3O | -2.8% | 
O=C(c1cc(C(F)(F)F)cc(C(F)(F)F)c1)N1CCC[C@@]2(CCN(c3ccccn3)C2)C1 |  | 25.1 µM (active)
Cc1cccc(C)c1NC(=O)[C@H](C)N | -13.8% | 
CC[C@@H]1OC(=O)[C@H](C)[C@H](O[C@@H]2C[C@](C)(OC)[C@H](O)[C@H](C)O2)[C@H](C)[C@H](O[C@@H]2O[C@@H](C)C[C@@H](N(C)C)[C@@H]2O)[C@](C)(O)C[C@H](C)C(=O)[C@H](C)[C@H](O)[C@]1(C)O | -3.1% | 
NCc1ccccc1CC(=O)N[C@@H]1C(=O)N2C(C(=O)O)=C(CSc3nnnn3CC(=O)O)CS[C@@H]12 | -9.7% | 
CC1(C)S[C@@H]2[C@H](NC(=O)C(N)c3ccccc3)C(=O)N2[C@H]1C(=O)O (stereo not given in full) | -0.1% | 
C=Cc1c(C)c2cc3nc(cc4[nH]c(cc5nc(cc1[nH]2)C(C)=C5CCC(=O)O)c(CCC(=O)OC)c4C)[C@@]1(C)C3=CC=C(C(=O)OC)[C@H]1C(=O)OC (tested in a mixture with another compound) |  | 3.98 µM (active)
Cc1ccc(S(=O)(=O)NC(=O)NN2C[C@H]3CCC[C@@H]3C2)cc1 | -0.7% | 
Cc1nccn1C[C@@H]1CCc2c(c3ccccc3n2C)C1=O |  | 3.98 µM (active)
COc1cc2nc(N3CCN(C(=O)[C@@H]4CCCO4)CC3)nc(N)c2cc1OC | -9.1% | 
CCN(CC)CCOC(=O)[C@@H](c1ccccc1)C1CCCCC1 |  | 1.26 µM (active)
CC[C@H](C(=O)[C@H](C)[C@H](O)[C@H](C)CCc1ccc(C)c(O)c1C(=O)O)[C@H]1O[C@](CC)([C@@H]2CC[C@@](O)(CC)[C@H](C)O2)C[C@H]1C | 1.4% | 
CS(=O)(=O)c1ccc([C@H](O)[C@H](CO)NC(=O)C(Cl)Cl)cc1 | -1.7% | 
C[C@]12CC[C@@H]3C(=CCc4cc(O)ccc43)[C@@H]1CCC2=O |  | 10 µM (active)
Cc1n[nH]c(=O)[nH]c1=O | -6.5% | 
CCOC(=O)O[C@]1(C(=O)COC(=O)CC)CC[C@@H]2[C@@H]3CCC4=CC(=O)C=C[C@@]4(C)[C@H]3[C@H](O)C[C@]21C | -16.4% | 
O=C(OC[C@@H](O)CO)c1ccccc1Nc1ccnc2cc(Cl)ccc12 |  | 5.01 µM (active)

SMILES | activity change, negative = inhibition | Potency
CS(=O)(=O)Nc1cccc(-c2nc(Nc3ccc(F)cc3)c3ccccc3n2)c1 |  | 0.794 µM (active)
C=C1CC[C@H](O)C/C1=C/C=C1\CCC[C@]2(C)[C@H]1CC[C@H]2[C@@H](C)/C=C\[C@@H](C)C(C)C | 0.1% | 
CCC[C@@H]1O[C@@H]2C[C@@H]3[C@H]4CCC5=CC(=O)C=C[C@@]5(C)[C@H]4[C@H](O)C[C@@]3(C)[C@@]2(C(=O)CO)O1 | -1.6% | 
CN[C@@H]1[C@H](O[C@H]2[C@@H](O[C@@H]3[C@@H](O)[C@@H](O)[C@@H](N=C(N)N)[C@@H](O)[C@@H]3N=C(N)N)O[C@@H](C)[C@]2(O)CO)O[C@H](CO)[C@@H](O)[C@@H]1O | -4.2% | 
CC(C)(C)CC(C)(C)c1ccc(OCOCCOCCO)c(Cc2cc(C(C)(C)CC(C)(C)C)cc(Cc3cc(C(C)(C)CC(C)(C)C)ccc3OCOCCOCCO)c2OCOCCOCCO)c1 | -3.7% | 
Cc1c(C)c2c(c(C)c1O)CC[C@@](C)(C(=O)O)O2 |  | 20 µM (active)
CCN1CCN(C(=O)N[C@H](C(=O)N[C@@H]2C(=O)N3[C@@H]2SC(C)(C)[C@@H]3C(=O)O)c2ccccc2)C(=O)C1=O | -2.8% | 
C[C@H](C(=O)O)c1cccc(Oc2ccccc2)c1 | 5.8% | 
COc1cc2ccc(=O)oc2c(O)c1O |  | 12.6 µM (active)
CC(=O)N[C@H](CS)C(=O)O | -6.3% [at 57 µM] | 
C[C@@H]1O[C@H](O[C@@H]2[C@H](C)O[C@H](O[C@@H]3[C@H](C)O[C@H](O[C@H]4CC[C@]5(C)[C@@H](CC[C@@H]6[C@H]5C[C@@H](O)[C@]5(C)[C@@H](C7=CC(=O)OC7)CC[C@]65O)C4)C[C@@H]3O)C[C@@H]2O)C[C@H](O)[C@@H]1O | 2.9% | 
CCC(=O)O[C@@]1(C(=O)SCF)[C@@H](C)C[C@H]2[C@@H]3C[C@@H](F)C4=CC(=O)C=C[C@@]4(C)[C@]3(F)[C@@H](O)C[C@]21C | -18.3% | 
NCC[C@H](O)C(=O)N[C@H]1C[C@@H](N)[C@@H](O[C@H]2O[C@@H](CN)[C@@H](O)[C@@H](O)[C@@H]2O)[C@@H](O)[C@@H]1O[C@H]1O[C@@H](CO)[C@@H](O)[C@@H](N)[C@@H]1O | -4.2% | 
CNCCC=C1c2ccccc2C=Cc2ccccc21 |  | 6.31 µM (active)
C[C@H](N[C@@H](C)COc1ccccc1)[C@H](O)c1ccc(O)cc1 |  | 5.01 µM (active)
CN(C)/N=N\c1nc[nH]c1C(N)=O | -11.7% | 
CO[C@H]1[C@H](O[C@H]2O[C@@H](C)[C@@H](O[C@@H]3C[C@](C)(O)[C@H](OC(=O)CC(C)C)[C@H](C)O3)[C@@H](N(C)C)[C@@H]2O)[C@@H](CC=O)C[C@@H](C)[C@@H](O)/C=C\C=C/C[C@@H](C)OC(=O)C[C@H]1OC(C)=O | 2.2% | 
OCCN1CCN(CCC=C2c3ccccc3Sc3ccc(Cl)cc32)CC1 |  | 15.8 µM (active)
CC(=O)OCC(=O)[C@@]1(O)CC[C@@H]2[C@H]3CCC4=CC(=O)CC[C@]4(C)[C@]3(F)[C@@H](O)C[C@@]21C | -5.9% | 
c1ccc2c(c1)CCCc1cc(NCCN3CCOCC3)nnc1-2 | -10.5% | 
